Inconclusive results are not listed. Unmarked numbers belong to inactive results. Active and inactive are the calls of the source. Calls follow the shape of the dose curve; as a rule, active = well fitted inhibition curve with a large enough effect in the repeat runs; inconclusive = weak or mixed curves; inactive = no such curve, though single readings can be large or run the other way.
Target: Cytochrome P450 2C9 (Homo sapiens) (UniProt P11712)
Test: Cytochrome P450 family 2 subfamily C member 9 (CYP2C9) small molecule antagonists: luciferase biochemical (cell-free) qHTS assay (AID 1645842); also: nearly all actives have a fitted effect of over 55% in size
Conditions: P450-Glo CYP2C9 enzyme assay, luciferin luminescence; series mostly up to 57.4 µM; activity change, negative = inhibition: at the top concentration
Method in brief: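 Luminescence, after 20 min with luciferin detection reagent, reflected CYP2C9 turnover during a 1 h NADPH-driven reaction at 37C. Enzyme-substrate mix contained 0.4% bovine serum albumin and was preincubated with compound 10 min at room temperature.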
% is scaled to controls: 0 for no effect and ±100 for the full control effect; potency is read from the fitted curve at half-maximal effect.

Sequence of Cytochrome P450 2C9 (Homo sapiens) (P11712 whole entry, looked up): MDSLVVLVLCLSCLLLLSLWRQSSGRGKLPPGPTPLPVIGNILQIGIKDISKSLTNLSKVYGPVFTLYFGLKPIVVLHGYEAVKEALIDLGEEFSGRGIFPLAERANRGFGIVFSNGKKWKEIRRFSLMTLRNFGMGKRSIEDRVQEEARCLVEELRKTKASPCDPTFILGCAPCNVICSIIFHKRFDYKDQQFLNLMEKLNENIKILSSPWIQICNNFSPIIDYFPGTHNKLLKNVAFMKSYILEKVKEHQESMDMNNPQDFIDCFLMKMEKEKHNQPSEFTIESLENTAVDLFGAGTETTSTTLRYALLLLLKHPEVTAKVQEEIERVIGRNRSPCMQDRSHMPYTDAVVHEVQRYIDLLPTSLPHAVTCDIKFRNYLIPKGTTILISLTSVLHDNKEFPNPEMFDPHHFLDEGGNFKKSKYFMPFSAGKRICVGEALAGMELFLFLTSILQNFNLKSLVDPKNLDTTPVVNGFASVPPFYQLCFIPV

Compound	activity change, negative = inhibition [%]	Potency
OC[C@H]1O[C@@H]2O[C@H]3[C@H](O)[C@@H](O)[C@@H](O[C@H]4[C@H](O)[C@@H](O)[C@@H](O[C@H]5[C@H](O)[C@@H](O)[C@@H](O[C@H]6[C@H](O)[C@@H](O)[C@@H](O[C@H]7[C@H](O)[C@@H](O)[C@@H](O[C@H]1[C@H](O)[C@@H]2O)O[C@@H]7CO)O[C@@H]6CO)O[C@@H]5CO)O[C@@H]4CO)O[C@@H]3CO	3.43	–
Cc1ccc(Nc2nc3nonc3nc2Nc2cccc(C(F)(F)F)c2)cc1Cl	–	5.35 µM (active)
O=C(O)CN(CC(=O)O)Cc1cc2c(-c3ccccc3C(=O)O)c3cc(CN(CC(=O)O)CC(=O)O)c(=O)cc-3oc2cc1O	9.11	–
Cc1cccc(NC(c2ccccc2F)c2ccc3ccc(C)nc3c2O)n1 (stereo not given)	–	6.01 µM (active)
Cc1ncc(Cl)cc1NCc1ccc(C(=O)N[C@@H](CC2CCCC2)C(=O)NC2CC2)s1	–	8.49 µM (active)
CCc1ccc(CNC(=O)C2CCCN(c3nnc(C)c4c(C)n(-c5ccccc5)nc34)C2)cc1 (stereo not given)	–	8.49 µM (active)
Cc1ccc(NC(=O)CSc2nc3ccccc3c3nc(CCn4cncc4C)nn23)cc1F	–	0.536 µM (active)
CC1=CC(O)=NS(=O)(=O)O1	1.75	–
Cc1ccc(-n2nc3c(N4CCCC(C(=O)NCc5ccccc5C)C4)nnc(C)c3c2C)cc1 (stereo not given)	–	2.68 µM (active)
N#C/C(=C/c1ccccc1Cl)c1nc2ccccc2c(=O)[nH]1	–	3.38 µM (active)
